12-LOX inh: ALOX12 (human) lipoxygenase inhibition; P18054; purified 12hLO, xylenol orange hydroperoxide absorbance; Potency, µM (top dose mostly 108 µM), for inactives: at the top dose activity change, negative = inhibition, most hits filed as inhibitors; hit rate 1.1% among 580,000; active means well fitted curve in the direction sought with a large enough effect; inconclusive means small, poorly fitted or top-dose-only effect, or another doubt; inactive means no such curve, though single readings can be large; an effect the other way counts as inactive or inconclusive; further: on the % scale 0 is the no-effect control and ±100 the full control effect
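Purified human 12hLO at 150 nM in 25 mM Hepes, 0.01% Triton X-100, pH 7.0, preincubated 15 min at room temperature with compound. Reaction started with 40 uM arachidonic acid, 30 min at room temperature. Hydroperoxide measured by Fe-xylenol orange, 573/405 nm absorbance ratio.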
PTAP TSG101 blk: blocks PTAP/TSG101 interaction to inhibit HIV-1 budding; Q99816; Fluorescence polarization, FITC-PTAP peptide / Tsg101 binding; Potency, µM (top dose mostly 115 µM), without a hit: top-dose activity change, negative = inhibition, usual class: inhibitors; 340,000 tested, under 10 active; AID 493005; active means well fitted inhibition curve with a large enough effect in the main read-out, with a control signal flat, not every such curve was filed as active; inconclusive means small, poorly fitted or top-dose-only effect, or effect the other way, or a change in a side signal; inactive means no such curve, though single readings can be large or run the other way; further: % of control where 0% means no effect
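Fluorescence anisotropy tracks displacement of a FITC-tagged PTAP peptide (50 nM) from the Tsg101 binding domain (10 uM), following a 20 min room-temperature incubation at pH 7.5.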
TDP1 block: inhibitors of human tyrosyl-DNA phosphodiesterase TDP1 | recombinant TDP1, AlphaScreen DNA substrate cleavage | Potency, µM (highest dose often 130 µM), inactives show top-dose activity change, negative = inhibition, most hits filed as inhibitors | hit rate 0.28% among 350,000; active means well fitted curve in the direction sought with a large enough effect; inconclusive means small, poorly fitted or top-dose-only effect, or another doubt; inactive means no such curve, though single readings can be large; an effect the other way counts as inactive or inconclusive; further: on the % scale 0 is the no-effect control and ±100 the full control effect; nearly all actives have a fitted effect of over 40% in size
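Here, a 5' biotin and 3' phosphotyrosine-FITC DNA oligonucleotide reports Tdp1 activity: intact substrate bridges AlphaScreen beads, while cleavage leaves a 3' phosphate and drops signal. All incubations at room temperature.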
Rango-impB inh: prevents formation of the Rango-importin beta complex. Q14974. Rango CFP/YFP FRET sensor + importin beta, 45 min. Potency, µM (titrated, usually from 92.2 µM), inactives show at the highest dose inhibition of complex formation. hit rate 0.031% among 340,000. AID 540263;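 further: 0% = DMSO wells and 100% = buffer wells lacking importin beta; nearly all actives have a fitted effect of over 15% in size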
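Inhibition scored from the CFP 486 nm/YFP 530 nm FRET ratio 45 min after adding 0.125 microM importin beta to 50 nM Rango biosensor preincubated 5 min with compound (room temperature, PBS with DTT, Tween-20, BSA). No-importin wells as positive control.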
Rango release inh: inhibition of RanGTP-driven Rango-importin beta dissociation | O95149+P62826 | Biochemical FRET Rango-importin beta, RanGTP-induced dissociation | Potency, µM (top dose mostly 46.1 µM), for the others: at the top dose activity change, negative = inhibition | hit rate 0.071% among 340,000; further: % of control where 0% means no effect; nearly all actives have a fitted effect of over 45% in size
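Two FRET readings bracket the reaction: one 5 min after compound meets Rango–importin beta, another 45 min after RanGTP-RCC1 (0.6 uM Ran, 0.2 uM RCC1, 2 mM GTP) is added. Only the second defines inhibition.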
ClpP mod: qHTS Assay for Activators of ClpP; ATP-dependent Clp protease proteolytic subunit (Bacillus subtilis (strain 168)), P80244; purified B. subtilis ClpP, FRET peptide cleavage, 20 min; Potency, µM (doses to about 57.5 µM), for inactives: at the highest dose activity change, negative = active; hit rate 1.9% among 340,000; AID 651965, 2013; active means well fitted falling curve with a large enough effect; inconclusive means small, poorly fitted or top-dose-only effect; inactive means no such curve, though single readings can be large or run the other way; further: the source files actives as falling curves though it sought activators and does not explain the sign; nearly all actives have a fitted effect of over 65% in size
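Purified B. subtilis ClpP, 10 microg/mL final in Tris/HCl pH8 with KCl, BSA, glycerol and Tween-20, cleaved an Abz/nitrotyrosine-quenched decapeptide. Fluorescence (ex 320, em 430) was read at 0 and 20 min at room temperature. Delta was normalized to 5.8 microM ADEP and DMSO/no-enzyme controls.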
An asterisk follows results filed as active; u = inconclusive; x = no result shown; [ ] = remark or other dose. Most compounds without a hit are left out; they make up all but 2.4% or so of the library. Unless noted, the call rests on the fitted dose curve. Potency means the concentration at half of the fitted maximal effect.

SMILES | 12-LOX inh | PTAP TSG101 blk | TDP1 block | Rango-impB inh | Rango release inh | ClpP mod
Cc1ccc(S(=O)(=O)N(CC(=O)NCc2ccncc2)c2ccc(Cl)c(C(F)(F)F)c2)cc1 | 0% | x | x | x | x | x
CCC(=O)Nc1ccc(C(=O)COC(=O)c2nc3nccc(C)n3n2)cc1 | 54% | 1% | 16µM* | -3% | 0% | -2%
CCCCNc1nc(N(C)c2ccccc2)nc(-n2ccnc2)n1 | -20% | -2% | 7% | -5% | -5% | -1%
CCOC(=O)CCc1cc2c(C)cc(=O)oc2cc1O | -7% | x | x | x | x | x
O=C(NC(=S)NNC(=O)c1ccco1)c1ccc(Br)cc1 | 28µM* | -9% | 5% | 1% | 3% | -2%
CN(C)/C=C/C(=O)c1cnc(-c2cccc(Cl)c2)s1 | 32µM* | -5% | 2% | u | -1% | 3%
Cc1ccc(N(C)S(=O)(=O)c2c(-c3ccccc3)csc2C(=O)NCc2cccnc2)cc1C | 77% | x | x | x | x | x
O=C(COC(=O)c1cc(-c2cccs2)nc2ccccc12)NCc1ccco1 | -11% | -1% | -10% | -4% | -7% | u
Cc1cc(C)c(NC(=O)c2ccc3c(c2)CCC3)c(C)c1 | 0% | x | x | x | x | x
O=c1oc(-c2ccc(O)c(O)c2)cc2cc(O)cc(O)c12 | 2.5µM* | 2% | 4% | u | -15% | 5%
O=C(c1n[nH]c2ccccc12)N1CCC(OCCOc2ccc(F)cc2)CC1 | 15% | x | x | x | x | x
Cc1cccc(C(=O)NC(=S)NNC(=O)c2ccc(Cl)cc2)c1 | 28µM* | -1% | 8% | 6% | -7% | -4%
CCc1ccc(NC(=O)c2ccc3c(c2)c(C)c(C)n3Cc2ccccc2)cc1 | -22% | x | 0% | x | x | 22µM*
O=C(Cc1ccsc1)N1CCCCCC1c1nc(-c2ccncc2)no1 (configuration not stated) | 10% | x | x | x | x | x
O=C1CC(c2ccco2)CC2=C1C(c1ccccc1)n1nc(C(F)(F)F)nc1N2 (configuration not stated) | u | -3% | 1% | -1% | -2% | 25µM*
C/C(=N\NC(N)=O)c1c(F)cccc1F | 98% | -1% | 3% | 0% | 0% | 32µM*
COc1ccc(OC)c(/C=C2\SC(=S)N(C(C(=O)O)c3ccccc3)C2=O)c1 (configuration not stated) | u | 15% | 5% | u | u | 0%
COc1ccccc1CN1CCN(C(=O)c2ccco2)CC1 | u | 0% | 5% | 2% | 4% | -5%
CNS(=O)(=O)c1cccc(C(=O)NCC2(N3CCCCC3)CCCCC2)c1 | -5% | -6% | 50µM* | 2% | -3% | -2%
CCOc1ccc2nc(NCCNC(=O)C(C)C)c(C)cc2c1 | 2% | -6% | -2% | 4% | -10% | 16µM*
CSc1ccc(-c2nc3ccc(C)cn3c2Nc2ccccc2C)cc1 | -14% | x | 0% | x | x | 3.5µM*
c1cncc(-c2cncnc2-n2ccnc2)c1 | 7.9µM* | x | x | x | x | x
CCCNC(=O)[C@H]1[C@H](CO)[C@H]2Cn3c(ccc(-c4ccc(F)cc4)c3=O)[C@@H]1N2C(=O)NC(C)C | -12% | x | x | x | x | x
CC1=CC(c2ccc(Cl)cc2)n2nc(N3C(=O)CCC3=O)nc2N1 (configuration not stated) | x | -3% | 0% | u | u | 10µM*
CC(=O)N1CCN(C(=O)CCc2nc(Cc3ccccc3)no2)CC1 | -1% | x | x | x | x | x
SMILES | 12-LOX inh | PTAP TSG101 blk | TDP1 block | Rango-impB inh | Rango release inh | ClpP mod
C#CCN(C)C[C@@H]1C=C(C)[C@H](Cc2nnc(-c3ccccc3F)o2)C[C@H]1C(C)C | 11%[176 µM] | x | x | x | x | x
COc1ccc(OC)c(N=c2oc3cc(O)ccc3cc2C(N)=O)c1 | -30% | -11% | -1% | u | u | 28µM*
Cc1nnc2n1CCC(N(C)C(=O)c1ccc3ccccc3n1)CC2 (configuration not stated) | 61% | x | x | x | x | x
COc1ccc2[nH]c(C)cc2c1 | x | x | x | x | x | -11%
NC(=O)c1c(NC(=O)c2ccccc2)sc2c1CCC2 | u | 1% | 1% | 0% | -1% | x
FC(F)(F)c1cc(-c2ccco2)nc(=S)[nH]1 | 1% | x | x | x | x | x
COc1ccc(CNCC(=O)Nc2cccc(S(N)(=O)=O)c2)cc1 | u | 0% | 3% | -1% | -12% | 35µM*
CCOC(=O)COc1c(OC)cc(Cl)cc1C1Nc2ccccc2C(=O)N1c1ccccc1 (configuration not stated) | -11% | -4% | 1% | -1% | -6% | 28µM*
COc1cccc(NC(=O)CCc2ncc(-c3ccccc3)o2)c1 | 6% | x | x | x | x | x
Cc1ccccc1CN1CCN(C(=O)c2cc(-c3cccnc3)nc3ccccc23)CC1 | 5% | x | x | x | x | x
COc1ccc(CC(=O)OC(C)C(=O)c2ccc(C)cc2)cc1 (configuration not stated) | -4% | 0% | 79µM* | -4% | 1% | 1%
O=[N+]([O-])c1ccccc1-c1ccc(CN2CCN(c3ccccc3)CC2)o1 | u | 0% | x | 0% | -6% | x
CCOC(=O)c1c(NC(=O)c2ccncc2)sc(C)c1C | u | -6% | 2% | u | -10% | 1%
COc1ccc(S(=O)(=O)N2CCC(CCOc3ccccc3F)C2)cc1 (configuration not stated) | 15% | x | x | x | x | x
O=C(COc1ccc2c(c1)C(=O)CC1(CCCCC1)O2)NCc1ccccn1 | 5% | -1% | 7% | 2% | 5% | 25µM*
CC(C)CC(C)NC(=O)c1ccc(CN2C(=O)NC3(CCS(=O)(=O)CC3)C2=O)cc1 (configuration not stated) | 20% | x | x | x | x | x
CCCn1c(NC(=S)Nc2ccccc2)nc2ccccc21 | 22µM* | -2% | 7% | -1% | -22% | 3%
O=C(NCCCN1CCCC1=O)c1cc(-c2ccc(F)cc2)nc2ccccc12 | -16% | 1% | 1% | 1% | 8% | 8.9µM*
Cc1cccn2cc(CNC(=O)CC3CCCC3)nc12 | 133% | -4% | 2% | 1% | 2% | 32µM*
COC(=O)/C(=C/c1ccco1)NC(=O)c1ccccc1 | -1% | -6% | -2% | 3% | 7% | -1%
C(=C\c1ccc2ccccc2n1)/c1ccccc1 | 0% | -1% | -10% | 0% | 9% | -28%

Screening results (PubChem BioAssay)
